12 molecules from PubChem BioAssay (NCATS) can be followed below.

Several values for one entry are separate records, joined by “and”; a condition that tells them apart may be missing. Equal entries are not always repeated. Records with an inconclusive call do not appear. Some compounds were tested as several samples or in several runs, with calls that do not always agree. A number with no mark means an inactive call. Activity calls are given as the source filed them. Calls come from the whole dose curve; as a rule, active = well fitted inhibition curve with a large enough effect; inconclusive = small, poorly fitted or top-dose-only effect; inactive = flat fitted curve, though single readings scatter.

One assay relates to CRL-7250. The assay can be described thus: Cytotoxic Profiling of Annotated Libraries Using Quantitative High-Throughput Screening (AID 1296008). Particulars: Five cell lines viability, CellTiter-Glo ATP luminescence, 48-72 h; max response: stronger effect = lower value. An outline of the steps:
(§1)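 Cytotoxicity was measured as CellTiter-Glo ATP luminescence, read after 10 min at room temperature. Compound treatment of the cells lasted 48 or 72 hr at 37 degrees Celsius in a qHTS format.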

A further assay deals with HEK293. The assay is described as above. Conditions: Five cell lines viability, CellTiter-Glo ATP luminescence, 48-72 h; max response: stronger effect = lower value. An outline of the steps:
as §1

The test system of assay [1] is HaCat. The description is as above. Particulars: Five cell lines viability, CellTiter-Glo ATP luminescence, 48-72 h; max response: stronger effect = lower value. An outline of the steps:
as §1

The subject of another assay is KB-3-1. The description is as above. Conditions: Five cell lines viability, CellTiter-Glo ATP luminescence, 48-72 h; max response: stronger effect = lower value. An outline of the steps: as §1
Assay [2] concerns NIH3T3. The assay is described as above. Particulars: Five cell lines viability, CellTiter-Glo ATP luminescence, 48-72 h; max response: stronger effect = lower value. An outline of the steps:
as §1

The subject of assay [3] is NIH3T3. The assay can be described thus: qHTS assay to identify novel small-molecules to repurpose for Merkel cell carcinoma treatment (AID 1296009). Conditions: MCC and control cell lines, CellTiter-Glo viability, 72 h; at 44.8 µM (top of the series) unless noted. Summed up:
(§2)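 72 hr, 37 degree celsius; NPC 8-pt / MIPE 11-pt dose response; compound pinned in DMSO; CellTiter-Glo, 10 min RT, luminescence; normalized to no-cell and DMSO controls.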

The test system of assay [4] is HACAT. The assay is described as above. Particulars: MCC and control cell lines, CellTiter-Glo viability, 72 h; series mostly up to 44.8 µM. An outline of the steps:
as §2

The subject of a further assay is HEK293T. Described as above. Particulars: MCC and control cell lines, CellTiter-Glo viability, 72 h; at 44.8 µM (top of the series) unless noted. An outline of the steps: as §2
In another assay the test system is MCC-13. The assay is described as above. Conditions: MCC and control cell lines, CellTiter-Glo viability, 72 h; series mostly up to 46 µM. Summed up:
as §2

Another assay concerns MCC-26. The assay is described as above. Conditions: MCC and control cell lines, CellTiter-Glo viability, 72 h; series mostly up to 46 µM. Summed up: as §2
For a further assay, the system named is MKL-1. Described as above. Conditions: MCC and control cell lines, CellTiter-Glo viability, 72 h; series mostly up to 46 µM. Summed up: as §2
A further assay deals with MKL-2. The assay is described as above. Conditions: MCC and control cell lines, CellTiter-Glo viability, 72 h; series mostly up to 46 µM. An outline of the steps:
as §2

Another assay concerns UISO. Described as above. Particulars: MCC and control cell lines, CellTiter-Glo viability, 72 h; series mostly up to 46 µM. Summed up: as §2
% is set by controls: 0 for no effect and ±100 for the full control effect; potency is the fitted concentration of half-maximal effect.
Note: nearly all actives have a fitted effect of over 60% in size.

Take `COc1ccc2c(c1)CC[C@@H](CN(C)CC(=O)O)[C@H]2c1ccccc1`: the max response in the assay with CRL-7250 is -2.88%; with HEK293, 2.06%; in the assay on HaCat [1], 0.39%; in the assay on KB-3-1, 2.76%. Besides, the Potency in the assay on HEK293 was 2.64 µM (active); in the assay on KB-3-1 it was 3320 nM (active); with NIH3T3 [2], 7430 nM (active). The result in the assay on NIH3T3 [2] and with NIH3T3 [3] was inactive.

For `CCCn1c(=O)c2[nH]c(-c3cnn(Cc4cccc(C(F)(F)F)c4)c3)nc2n(CC)c1=O`, the max response in the assay with CRL-7250 is -9.35%; in the assay with HaCat [1], -0.725%; in the assay with KB-3-1, 0.919%; in the assay on NIH3T3 [2] it was 1.05%. The result with HEK293, with HaCat [1], in the assay with KB-3-1, in the assay on NIH3T3 [2], with HEK293T and in the assay with NIH3T3 [3] was inactive. Further, the Potency entry in the assay with HACAT [4], in the assay on MCC-13, in the assay on MCC-26, in the assay on MKL-1, with MKL-2 and in the assay on UISO was “inactive” each time.

Consider `O=C1CCC[C@@H]2[C@H]3CCC[N+]4([O-])CCC[C@@H](CN12)[C@@H]34` (stereo partly specified), for which the max response in the assay with CRL-7250 was 2.61%; with HEK293, 0.171%; with HaCat [1], 2.01%; in the assay on KB-3-1, -0.364% and 8.14%; in the assay on NIH3T3 [2], -2.91%. Further, the molecule was called inactive in the assay with CRL-7250, in the assay with HaCat [1], in the assay on NIH3T3 [2] and in the assay on NIH3T3 [3]. The Potency result with HACAT [4], with MCC-13, in the assay on MCC-26, with MKL-1, with MKL-2 and in the assay on UISO was “inactive” each time.

For `CCc1cc2c(cc1N1CCC(N3CCOCC3)CC1)C(C)(C)c1[nH]c3cc(C#N)ccc3c1C2=O`, the max response is -36.8% and 0.704% with CRL-7250; -78.7% in the assay on HEK293; -16.1% and -0.553% in the assay with HaCat [1]; -32% and 1.82% in the assay on KB-3-1; -45.1% and -2.9% in the assay with NIH3T3 [2]. Moreover, the Potency with HEK293 is 3.17 µM (active). The Potency entry with MCC-13, in the assay with MCC-26, in the assay on MKL-1 and in the assay on UISO was “inactive” in each case.

For `Cc1ccc(NC(=O)C2(c3ccc4c(c3)OC(F)(F)O4)CC2)nc1-c1cccc(C(=O)O)c1`, the Potency in the assay with CRL-7250 was 187 nM (active); in the assay on HEK293 it was 0.0372 µM (active); with HaCat [1], 418 nM (active); with KB-3-1 it was 52.6 nM (active); with NIH3T3 [2], 93.5 nM (active); in the assay on MCC-13, 1180 nM (active). Besides, the Potency in the assay with MCC-26 is 833 nM (active); in the assay with MKL-2, 26.4 nM (active). Also, the max response in the assay on CRL-7250 is -5.91%; in the assay on HaCat [1], -0.152%. Also, the result in the assay with HEK293, in the assay with KB-3-1, with NIH3T3 [2], in the assay on HEK293T and in the assay on NIH3T3 [3] was inactive.

For the molecule `Cn1cc(-c2ccncc2)c(-c2ccc(OCc3ccc4ccccc4n3)cc2)n1`, the Potency was 2640 nM (active) with CRL-7250; 3.72 µM (active) and 20.6 µM (active) in the assay on HEK293. Moreover, the max response in the assay with HaCat [1] was -14.9%; in the assay with NIH3T3 [2], -27.9% and -28%. Moreover, the result in the assay on HaCat [1] was inactive. For the same molecule, the Potency result with HACAT [4], in the assay with MCC-13 and in the assay with MCC-26 was “inactive” in each case.

Take `COc1cc2c(Nc3ccc(NC(=O)c4ccccc4)cc3)ncnc2cc1OCCCN1CCOCC1`: the max response is 5% with CRL-7250, -7.34% in the assay on HEK293 and -17.8% in the assay on KB-3-1. Further, the values for the Potency in the assay with HEK293, in the assay on HaCat [1] and with NIH3T3 [2] were 23.1 µM (active), 7310 nM (active) and 14600 nM (active), respectively. Moreover, the Potency result in the assay with MCC-13, in the assay with MCC-26, in the assay with MKL-2 and in the assay with UISO was “inactive” in each case.

As for `COc1cccc(Nc2c(C(N)=O)cnc3c(C)cc(S(=O)(=O)c4cccc(C(=O)N(C)C)c4)cc23)c1`, the max response in the assay with CRL-7250 is -20.3%; in the assay with HaCat [1], 2.69%; in the assay on KB-3-1, -2.62% and -18.7%; in the assay on NIH3T3 [2], -0.878%. Further, the molecule was classed as inactive in the assay on CRL-7250. In addition, in the assay with HEK293, the Potency is 12.9 µM (active). The Potency entry in the assay with MCC-13, in the assay on MCC-26, with MKL-1, in the assay on MKL-2 and in the assay on UISO was “inactive” each time.

For the molecule `O=C(O)CCCc1c[nH]c2ccccc12`, the max response with CRL-7250 was -4.82%; with HEK293, -0.171% and -7.8%; in the assay on HaCat [1], 4.3% and 3.03%; in the assay with KB-3-1 it was 0.51%; in the assay on NIH3T3 [2], -1.55% and 2.66%. The molecule was called inactive in the assay on CRL-7250 and in the assay on KB-3-1. For the same molecule, the Potency result with MCC-13, in the assay on MCC-26, in the assay on MKL-1, in the assay with MKL-2 and in the assay on UISO was “inactive” in each case.

For `CC1(O)CC(c2nc(-c3ccc4ccc(-c5ccccc5)nc4c3)c3c(N)nccn23)C1` (stereo unspecified), the Potency was 11800 nM (active) in the assay on CRL-7250, 4.69 µM (active) with HEK293, 16600 nM (active) in the assay with NIH3T3 [2] and 662 nM (active) in the assay on UISO. Further, the max response with CRL-7250 is -9.35%; in the assay on HaCat [1], -1.26%. Further, in the assay on HaCat [1], the molecule was called inactive. Moreover, the Potency result in the assay with HACAT [4], in the assay on MCC-13 and with MCC-26 was “inactive” throughout.

For `O=C(c1cncc(Br)c1)N1CCC(N2CCCC2)CC1`, the max response in the assay with CRL-7250 is -7.35%; in the assay on HEK293, 2.69% and -9.71%; in the assay on HaCat [1], 2.29% and 3.12%; with KB-3-1, 1.64%; in the assay with NIH3T3 [2] it was 4.3% and 2.16%. The result with CRL-7250 and in the assay with KB-3-1 was inactive. The Potency result with MCC-13, in the assay on MCC-26, with MKL-1, in the assay with MKL-2 and in the assay with UISO was “inactive” each time.

With `CC1COC2(CCN(c3nc(=O)c4cc(C(F)(F)F)cc([N+](=O)[O-])c4s3)CC2)O1` (stereo unspecified), the molecule was classed as inactive in the assay on CRL-7250, with HEK293, with NIH3T3 [2], with HEK293T and in the assay on NIH3T3 [3]. The max response in the assay with HEK293 is 2.26%; with HaCat [1], 0.136%; with KB-3-1, 8.43% and -3.92%. Also, the Potency entry with MCC-13, in the assay on MCC-26, in the assay on MKL-1, with MKL-2 and with UISO was “inactive” each time.
